# Source: PubChem BioAssay AID624167 (Sanford-Burnham Center for Chemical Genomics, 2012)
# Experiment: Peg3 promoter luciferase inhibitors, potency, dose response, cell-based, HeLa, CREF/GAPDH counter-screen panel (AID 624167)
# Settings: CREF/GAPDH counter-screens; run 1, dose range 1, at 100 µM (top of the series)
row,Compound,inhibition [%]
1,Cc1ccc(OCC(=O)c2cc(C)n(Cc3ccco3)c2C)c([N+](=O)[O-])n1,70.8
2,CCCC(=O)NC(c1ccc(Cl)cc1)c1ccc2cccnc2c1O (stereo not drawn),70.4
3,NC(C(=O)O)C1ON=C(Cl)C1O (stereo not drawn),67
4,CC1=NOC(=O)/C1=C\c1ccc(-c2ccccc2Br)o1,94.2
5,COc1ccc(-n2c(O)c(/C=N/Nc3nc(C)cc(C)n3)c3ccccc3c2=O)cc1OC,-8.04
6,COc1ccccc1Nc1nc(-c2sc(NC(=O)c3ccco3)nc2C)cs1,18
7,CCOC(=O)c1c(SCCN2CCCCC2)n(-c2ccccc2)c(=S)n(-c2ccccc2)c1=O,97
8,C/C(=N\NC(=O)c1c(C)nc2ccccn12)c1ccc(O)cc1O,3.34
9,COc1cc(C(=O)N/N=C(\c2ccccc2)c2ccccn2)cc(OC)c1OC,20
10,Cc1cc(C)c2sc(NNC(=O)c3ccc(S(=O)(=O)N4CCc5ccccc5C4)cc3)nc2c1,58.6
11,COc1cc(OC)c2cc(C(=O)N/N=C/c3ccccc3O)[nH]c2c1,79.9
12,CC(=O)c1sc2c(c1OC(=O)c1ccc(Cl)cc1Cl)c(=O)n(-c1ccccc1)c(=S)n2-c1ccccc1,85.9
13,CN(O)C(=S)c1ccccc1,3.97
14,COc1ccc(/C=C2\SC(=S)N(CCCC(=O)NNC(=O)c3ccccc3O)C2=O)cc1,15
15,Cc1ccc(-n2c(N)c(C(=O)Nc3c(C)n(C)n(-c4ccccc4)c3=O)c3nc4ccccc4nc32)cc1,77.5
16,O=C(N/N=C/c1ccc(Cl)c([N+](=O)[O-])c1)c1cc(-c2ccc3c4c(cccc24)CC3)n[nH]1,75.4
17,CC1CC(C)C(=O)C(C(CC2CC(=O)NC(=O)C2)OC(=O)CC(=O)c2ccccc2)C1 (stereo not drawn),88.4

row,Compound,inhibition [%]
1,CC(C)(C)c1ccc(Cn2c(=O)cnc3ccccc32)cc1,88.2
2,COc1cccc2c1C(=O)c1c(O)c3c(c(O)c1C2=O)CC(O)(C(C)=NNC(=O)c1ccc(Cl)c(Cl)c1)CC3OC1CC(N)C(O)C(C)O1 (stereo not drawn),92
3,CCc1ccn2cc(-c3ccc4c(c3)OCO4)nc2c1,92.7
4,Cc1oc(-c2ccc3c(c2)OCCO3)cc1C(=O)O,98.6
5,Cc1nc(C)c(C(=O)N/N=C/c2cc(Br)ccc2O)s1,-7.82
6,CN(C)S(=O)(=O)c1ccc(-c2csc(N/N=C/c3ccc(O)cc3)n2)cc1,91.3
7,CCSc1nc2ccccc2n1C(=O)/C=C\c1ccc(OC)c(OC)c1,77.4
8,CCCCCCCNC(=O)C1(CC2CC(c3cccc(Br)c3)=NO2)CCNCC1 (stereo not drawn),95
9,CCN(CC)S(=O)(=O)c1cccc(C(=O)N/N=C(\C)c2ccc(O)cc2O)c1,-75.3
10,CC(=O)NC(c1ccc(Cl)cc1)c1ccc2cccnc2c1O (stereo not drawn),69.3
11,Cc1ccc(/C=C2\SC(=S)N(CCCC(=O)NNC(=O)c3ccccc3O)C2=O)cc1,76.4
12,CCCC(=O)NC(c1ccc(C(C)C)cc1)c1ccc2cccnc2c1O (stereo not drawn),54.3
13,COc1ccc(Nc2ncnc3ccc(Br)cc23)c(OC)c1,90.8
14,Cc1cc(NC(c2ccc(Cl)cc2)c2ccc3cccnc3c2O)no1 (stereo not drawn),39.3
15,Cc1ccc(/C=C2\SC(=S)N(CCCC(=O)Nc3ccccn3)C2=O)cc1,80.2
16,CCCn1nc(C(=O)Nc2nc(-c3ccccn3)cs2)c2ccccc2c1=O,13.9
